From PubChem BioAssay AID690 (Sanford-Burnham Center for Chemical Genomics, 2007)
In all, about 96,000 compounds went through this assay and about 80 (0.08%) were called active. No rule for the calls is given here. Only a sample is shown. Measured potencies and affinities stand elsewhere.

biological target: Alkaline phosphatase, placental type (Homo sapiens) (UniProt P05187); assay: inhibition of human placental alkaline phosphatase – biochemical, luminescence, HTS (AID 690); conditions: purified PLAP, luminescent substrate; at 20 µM; stronger effect = higher value
Sequence (P05187 whole entry, looked up): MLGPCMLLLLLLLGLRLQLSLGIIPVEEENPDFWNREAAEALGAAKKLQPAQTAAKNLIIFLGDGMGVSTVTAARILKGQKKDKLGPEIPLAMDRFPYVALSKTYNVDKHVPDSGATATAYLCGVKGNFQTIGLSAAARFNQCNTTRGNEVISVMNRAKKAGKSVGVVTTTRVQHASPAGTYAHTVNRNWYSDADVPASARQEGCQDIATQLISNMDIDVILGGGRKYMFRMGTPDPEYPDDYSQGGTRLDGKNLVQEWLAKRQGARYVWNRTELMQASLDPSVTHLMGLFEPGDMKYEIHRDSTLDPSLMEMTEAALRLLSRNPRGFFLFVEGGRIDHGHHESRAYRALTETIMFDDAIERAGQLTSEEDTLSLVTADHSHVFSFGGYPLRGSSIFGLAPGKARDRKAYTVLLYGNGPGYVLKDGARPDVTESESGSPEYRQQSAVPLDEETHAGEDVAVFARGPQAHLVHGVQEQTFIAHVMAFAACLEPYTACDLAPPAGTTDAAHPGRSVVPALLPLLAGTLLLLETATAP

inhibition, inactive:
CN(C)c1ccc(/C=C/c2cc[n+]([O-])cc2)cc1 5.5%, C[n+]1ccc(/C=C/c2ccc(Br)cc2)cc1 33.9%, CN(C)c1nc(C(=O)NN)nc(N(C)C)n1 21.7%, CC1=C(/C=C/C(=O)O)C(C)(C)CCC1 -32.1%, O=C(COC(=O)c1ccc(Cl)c(S(=O)(=O)N2CCCC2)c1)NC1CCCC1 -44.5%, CCn1cc(/C=C(/C#N)S(=O)(=O)c2ccccc2)cn1 -12.8%, N#C/C(=C\c1ccc[nH]1)S(=O)(=O)c1ccccc1 -3.2%, Cc1ccc(S(=O)(=O)N[C@@H](CC(C)C)C(=O)NCc2ccco2)cc1 18.5%, CC1(C)OC(=O)C(=CNc2ccc(F)cc2)C(=O)O1 19.1%, O=C(Nc1ccc(F)cc1)c1ccccc1CC[N+](=O)[O-] 8.4%, Cc1cc(C)nc(NN2C(=O)/C(=C/c3ccccc3)SC2=S)n1 12.4%, COc1ccccc1/C=C1\SC(=S)N(Nc2nc(C)cc(C)n2)C1=O 0.7%, Cc1cc(C)n2nc(SCc3cc(=O)oc4cc(C)c(C)cc34)nc2n1 -31.2%, CC1(C)C(=O)Nc2ccccc2N1C(=O)COC(=O)CCSc1ccccc1 6.2%, COc1ccccc1-n1cnc(N)c1C(=O)c1ccccc1 4.4%, Cc1ccc(N2CCN(C(=O)c3ccccc3Br)CC2)c(C)c1 -48.2%, CCOC(=O)c1c(N2C(=O)Nc3cc(Cl)c(Cl)cc3N2O)sc2c1CCCCC2 -30.1%, CCOC(=O)c1c(-n2c(C)cc(C=O)c2C)sc2c1CCCC2 -34.6%, CCOC(=O)Nc1sc(C)nc1-c1ccccc1 5.8%, COC(=O)C1=C(C)N=C2SC(C)C(=O)N2C1c1cccc(F)c1 (stereo not drawn) -3.9%, CCOc1ccc(OCC)c(NS(=O)(=O)c2cccc3nsnc23)c1 -1.4%, Cn1c(C(=O)NCCN2CCOCC2)cc2sccc21 11.3%, COC(=O)c1ccc(/C=C/C(=O)c2ccc(OC)c(OC)c2)cc1 5.6%, COC(=O)c1ccc(/C=C/C(=O)c2ccc(OC)cc2)cc1 15.1%, COC(=O)c1ccc2c(c1)C(C)(C)C(/C=C/c1ccc(OC)c(OC)c1OC)=[N+]2C -29.3%, COC(=O)c1ccc2nc(C)c(C)nc2c1 8.5%, O=C(CCCCCN1C(=O)c2ccccc2C1=O)Nc1ccc(S(=O)(=O)N2CCCCC2)cc1 8.2%, c1ccc(Cc2nn3c(Cn4nnc5ccccc54)nnc3s2)cc1 15.9%, COc1ccc(CCNC(=O)C2CC(=O)N(C3CCCC3)C2)cc1OC (stereo not drawn) -44.7%, Cc1cc(=O)n2c(ccc3ccccc32)c1C#N 8.7%, CCC(C)(C)NC(=O)C(c1cccs1)N(CC1CCCO1)C(=O)Cn1nnc2ccccc21 (stereo not drawn) -0.8%, Cc1cc(C)cc(NC(=O)CSc2nnc(-c3ccccc3)n2N)c1 -9.3%, Nc1c(-c2ccc(Cl)cc2)cnn1-c1cccc([N+](=O)[O-])c1 2.9%, COc1ccc(C(=O)O/N=C(\C)c2ccccc2)cc1 2.4%, c1ccc(Nc2cc(Nc3ccccc3)[nH]n2)cc1 11.7%, c1ccc(Nc2ccccn2)cc1 4.3%, Cc1cc(-c2ccccc2)n2nc(C)c(C#N)c2n1 -0.5%, C=CCOC(=O)C1=C(C)NC(=O)NC1/C=C/c1ccccc1 (stereo not drawn) 16.7%, O=C(Cn1ccc2ccccc2c1=O)NCCC(=O)NC1CCN(Cc2ccccc2)CC1 -48.7%, O=C(N1CCOCC1)N1CCC(n2nnc3cc(F)ccc32)CC1 -19.8%, O=C(NCc1ccccc1)c1ccc(-c2ccc(F)cc2)o1 3.6%, COc1ccc(-c2nc(-c3ccc(Br)o3)no2)cc1OC -40.2%, COc1ccc(-c2noc(-c3ccc(Br)o3)n2)cc1OC 29%, Cc1ccc(CNC(=O)c2ccc(C#CC(C)(C)O)s2)cc1 20.2%, O=C(CNS(=O)(=O)/C=C/c1ccccc1)OCC(=O)N1CCC(Cc2ccccc2)CC1 -18.3%, Cc1nc2c3cnn(-c4ccccc4)c3ncn2n1 41.1%, c1ccc(-n2ncc3c2ncn2nnnc32)cc1 -8.9%, CC(C)C1N=C2c3ccccc3N=C(SCC#N)N2C1=O (stereo not drawn) -3.7%, CC(C)C1N=C2c3ccccc3N=C(SCC(=O)NCCc3ccc(S(N)(=O)=O)cc3)N2C1=O (stereo not drawn) -3.1%, COc1ccc(-n2nnnc2SCC(N)=O)cc1 20.8%, C=CCn1c(SCC(=O)Nc2ccc3c(c2)OCO3)nnc1-c1ccccc1OC -54.3%, CCn1c(SCC(=O)C(C)(C)C)nnc1-c1ccccc1OC 5.6%, COc1ccc(-n2nnnc2SCC(=O)c2cccc(OC)c2)cc1 8.8%, CCn1c(CSc2nc3ccccc3s2)nnc1SCC(=O)c1ccc(O)cc1O -26.1%, CCn1c(CSc2nc3ccccc3s2)nnc1SCC(=O)c1ccc(Cl)cc1 -26.1%, CCOC(=O)CNC(=O)CSc1nnc(-c2ccccc2OC)n1CC -10.2%, C=CCn1c(SCC(=O)c2ccc(OC)cc2)nnc1-c1cc2cccc(OC)c2o1 21.9%, COc1ccc(CNc2n[nH]c(NCc3ccc(OC)c(OC)c3)n2)cc1OC -86.4%, O=C(CC1(O)C(=O)Nc2ccccc21)c1cccnc1 (stereo not drawn) 26.9%, COc1cc2c(cc1NC(=O)CSc1nnnn1-c1ccccc1)oc1ccccc12 21.8%, CCc1ccc(C(=O)COC(=O)C(Cc2ccccc2)NC(=O)c2ccc(Cl)cc2)cc1 (stereo not drawn) -8.9%, CCc1ccc2nc3c(c(C(=O)O)c2c1)CCC3 7.8%, Cc1ccc(S(=O)(=O)N2CCC(=O)N2)cc1 -17.1%
